Assay results from PubChem BioAssay AID493131 (Broad Institute, 2011).
Out of some 340,000 compounds screened, about 3,300 (0.97%) were called active.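 How the source made its calls: active means mean activation above about 17%, with every replicate also reaching it (limit read from the data, passing the limit was not always enough); inconclusive means only one of the two conditions met; inactive means the rest.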 What follows is part of a selection rich in actives, with near analogues and random picks from the rest.

What follows are compounds tested against Protein FosB (Mus musculus) (UniProt P13346) (assay: enhancers of mouse delta FosB DNA binding – biochemical, fluorescence polarization, TAMRA-CDK5 oligo, single point, primary screen (AID 493131;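 further: fluorescence polarization rise as delta FosB binds a TAMRA Cdk5 AP-1 oligo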)). Conditions: purified delta FosB, at 25 µM, hits give high values, percent of positive-control signal above neutral wells.
Sequence of Protein FosB (Mus musculus) (P13346 whole entry, looked up): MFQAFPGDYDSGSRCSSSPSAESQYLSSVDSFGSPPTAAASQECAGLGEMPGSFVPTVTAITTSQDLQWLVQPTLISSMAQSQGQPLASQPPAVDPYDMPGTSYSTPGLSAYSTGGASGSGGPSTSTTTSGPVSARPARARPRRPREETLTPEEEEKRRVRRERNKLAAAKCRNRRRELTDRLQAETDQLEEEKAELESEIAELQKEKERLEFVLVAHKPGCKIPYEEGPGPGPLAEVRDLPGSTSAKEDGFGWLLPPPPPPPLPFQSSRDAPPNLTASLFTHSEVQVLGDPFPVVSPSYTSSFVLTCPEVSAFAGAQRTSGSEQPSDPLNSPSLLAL

activation, active:
CCc1ccc(CNC(=O)C2CCN(c3nnc(C)c4c(C)n(-c5ccc(C)cc5)nc34)CC2)cc1 82.7%, Cn1ccc(=Nc2ccc(NC(=O)c3ccc(N=c4ccn(C)c5ccc([N+](=O)[O-])cc45)cc3)cc2)cc1 62.2%, CCCCNC(=O)C(C)N(CCN(C)C)C(=O)CCCCCN1C(=O)NC(c2ccc(Cl)cc2)C(C(=O)OCc2ccccc2)=C1C (configuration not stated) 18.2%, COc1ccc(OC)c(CNC(=O)Cn2nc(C)c3c(C)n(-c4ccc(C)cc4)nc3c2=O)c1 113%, Cc1cc(OCC(=O)N(C)c2c(N)n(Cc3ccccc3)c(=O)[nH]c2=O)c(C(C)C)cc1Cl 30.7%, COc1cc(OC)cc(C(=O)N[C@H](C(=O)NNC(=O)c2ccc(Br)cc2)C(C)C)c1 23.4%, O=C(CN1C(=O)c2cccc3cccc1c23)Nc1ccccc1 28.7%, Cc1cccc(C(=O)Nc2ccccc2-c2nnn(CC(=O)Nc3ccc4c(c3)OCCO4)n2)c1 20.1%, Cc1nnc(NC(=O)Nc2ccc(Cl)c(Cl)c2)s1 28.8%, COC(=O)c1nc2n(n1)C(c1ccc([N+](=O)[O-])cc1)C(C(=O)Nc1ccc(Cl)cc1)=C(C)N2 (configuration not stated) 34.5%, CC(=O)Nc1ccc(C(=O)CSc2nnc(Cc3ccccc3)o2)cc1 32.2%, COc1cccc(OCc2cc(/C=N/NC(=O)c3nc(Cl)c(Cl)c(N)c3Cl)ccc2OC)c1 59.2%, COc1ccc(Cn2c(O)c(/C=C3/C=CC=N3)c(=O)[nH]c2=O)cc1 25.7%, COc1ccc2c(c1)c(=O)c(C(=O)c1ccc(Cl)cc1)cn2CC(=O)Nc1ccc(F)cc1 101%, Cc1ccc2c(c1)C1CN(C)CCC1N2S(=O)(=O)c1ccc(Oc2ccc([N+](=O)[O-])cc2)cc1 (configuration not stated) 60.9%, CC(=O)Nc1ccc(NC(=O)C(NS(=O)(=O)c2ccc3c(c2)OCCO3)C(C)C)cc1 (configuration not stated) 36.7%, OCCNc1nc(Nc2ccc(Cl)c(Cl)c2)nc2ccccc12 47%, COC(=O)c1ccc(C23CC4(C2)[C@H](CN(Cc2cccnc2)[C@@H]4c2ccccc2)C3c2ccc(Cl)nc2)cc1 (some centres not stated) 23.5%, c1ccc(CN2CCC(N=C3NN=C(c4ccc5c(c4)OCCO5)CS3)CC2)cc1 18.3%, Cc1cc(C)c2nc3nc(C)cc(C)c3c(N)c2c1 25.9%

activation, inactive:
COc1ccc2sc(N(CCCN(C)C)C(=O)c3ccc(S(=O)(=O)N(C)C4CCCCC4)cc3)nc2c1 15.3%, COc1ccccc1CC(=O)Nc1ccc(S(=O)(=O)N2CCCC2)cc1 -8.89%, COc1ccc(NS(=O)(=O)c2ccc(C(=O)Nc3c(C)n(C)n(-c4ccccc4)c3=O)cc2)cc1 1.19%, O=C(NCCCN1CCOCC1)c1cc2c(s1)CCC2 -3.83%, CC1(C)Oc2ccc(C(=O)N3CCOCC3)cc2N(CC(=O)Nc2ccccc2)C1=O -4.29%, COc1ccc(C(=O)Nc2ccnn2C2CCN(Cc3ccncc3)CC2)cc1 -4.76%, O=C(Nc1cc(-c2nc3ncccc3o2)ccc1Cl)c1ccco1 -46.8%, COc1ccc2[nH]c(C(=O)N/N=C/c3cc(OC)c(OC)c(OC)c3)cc2c1 -21.6%, COC(=O)/C(=C\Nc1ccccc1)NC(=O)c1ccc(Cl)cc1Cl 4.01%, O=C(NCc1ccco1)c1ccc(Cn2c(=O)c3sccc3n(Cc3ccc(F)cc3)c2=O)cc1 -6.02%, COc1ccc(-n2cnnc2SCC(=O)Nc2cccc([N+](=O)[O-])c2)cc1 9.7%, C/C(=N\N)c1c(-c2ccccc2)c2cc(Br)ccc2[nH]c1=O -5.15%, CCOc1ccc(-n2c(SCC(=O)OC)nc3sc4c(c3c2=O)CCN(C)C4)cc1 -0.804%, c1ccc2c(CCN3CCNC[C@H]3Cc3cccc4ccccc34)cccc2c1 12.1%, O=C1CC(c2ccccc2)C(=O)N1c1cccc(O)c1 (configuration not stated) 0.8%, CC1(C)CC(=O)c2c(n(S(=O)(=O)c3ccccc3)c3ccc(NS(=O)(=O)c4ccccc4)cc23)C1 -1.95%, CC(=O)c1cccc(NC(=O)[C@@H](NC(N)=O)C(C)C)c1 2.28%, O=C(O)C1CCN(S(=O)(=O)N2CCOCC2)CC1 1.05%, CN(C)CCN(C(=O)C1CCCCC1)c1nc2cc3c(cc2s1)OCO3 7.71%, COc1ccc(CNC(=O)C(C)n2nc(C)c3c(C)n(-c4ccccc4)nc3c2=O)c(OC)c1 (configuration not stated) -16.4%, CN1CCN(CCCNC(=O)c2cc3c(=O)oc4ccccc4c3s2)CC1 -39.5%, O=C1c2cccc3cccc(c23)C(=O)N1CCCCCc1n[nH]c(=S)o1 -2.23%, Cc1ccc2c(c1)C1CN(C)CCC1N2S(=O)(=O)c1cccc(F)c1 (configuration not stated) 1.55%, Fc1ccccc1N=C1Nc2cccc3cccc1c23 3.8%, C[C@@H]1O[C@@H](OC[C@H]2O[C@@H](Oc3c(-c4ccc(O)cc4)oc4cc(O)cc(O)c4c3=O)[C@H](O)[C@@H](O)[C@@H]2O)[C@H](O)[C@H](O)[C@H]1O -1.58%, COc1ccc(Br)cc1C(=O)Nc1cccc(C)c1C 6.11%, COC(=O)c1cc(NC(=O)CN2CCN(C(C)=O)CC2)cc(C(=O)OC)c1 2.81%, CCN(C(=O)CSc1nc2ccccc2n1CC)C1CCS(=O)(=O)C1 (configuration not stated) -12.5%, O=C(NCc1cccnc1)C(=O)Nc1nc(-c2ccccc2)cs1 -5.18%, O=C(COc1ccccc1Cl)Nc1ccc(C(=O)c2ccc(C(=O)O)cc2)cc1 -0.74%, Cc1onc(-c2ccccc2Cl)c1C(=O)N(Cc1ccc(N(C)C)cc1)C(C)C -12.7%, COc1ccc(C(CNC(=O)c2ccc(S(=O)(=O)Nc3ccccc3F)cc2)N(C)C)cc1 (configuration not stated) 1.38%, CCN(CC(=O)NCc1ccc(F)cc1)S(=O)(=O)c1ccc(Cl)s1 6.54%, COc1ccc2c(c1)c(C(=O)N/N=C/c1cccs1)c(C)n2C -3.67%, COc1ccc(C(CNC(=O)c2cccc(S(=O)(=O)Nc3ccc(Br)cc3)c2)N(C)C)cc1 (configuration not stated) 14%, CCn1nc(C)c(/C=N/NC(=O)Cc2ccc(Cl)cc2)c1C -5.48%, COc1ccccc1C(=O)NCC(=O)OCC(=O)Nc1nnc(-c2ccccc2)o1 0.87%, COc1ccc2oc(C(=O)OCC(=O)N(CC(C)C)c3c(N)n(Cc4ccccc4)c(=O)[nH]c3=O)c(C)c2c1 3.39%, CCOc1cc(NC(=O)c2ccccc2C(=O)O)c(OCC)cc1NC(=O)c1ccccc1F -3.46%, CC(=O)c1cccc(NC(=O)c2cc(C)nn2-c2ccccc2)c1 -9.9%, CC1=C(C(=O)OCc2ccccc2)C(c2ccc(C(F)(F)F)cc2)NC(=O)N1CCCCCC(=O)O (configuration not stated) -6.43%, O=C(NCc1ccccc1)C1CCCN(S(=O)(=O)c2cccs2)C1 (configuration not stated) -3.74%, CCCc1nnc(SCC(=O)Nc2ccc(C(=O)OCC)cc2)o1 -7.89%, CCOc1ccc(S(=O)(=O)NCCC(=O)NCC(C)(C)N2CCOCC2)cc1 -1.62%, CCCCn1c(N)c(N(CCC(C)C)C(=O)c2ccc([N+](=O)[O-])o2)c(=O)[nH]c1=O -0.599%, O=C(NC1CCCC1)C(c1ccc(Cl)cc1)N(C(=O)c1csnn1)C1CC1 (configuration not stated) -6.23%, Oc1ccccc1CNc1ncc(Br)cc1Br -0.334%, O=C(NCCN=C1NS(=O)(=O)c2ccccc21)c1ccc(S(=O)(=O)N2CCOCC2)cc1 -16.1%, CCNC(=O)COC(=O)/C=C/c1c(C)nn(Cc2cccc(OC)c2)c1Cl -7.6%, COc1ccc(N(C)S(=O)(=O)c2ccc3c(c2)CC(C)N3C(=O)C2CC2)c(OC)c1 (configuration not stated) -12.2%, COc1cc(O)c2c(=O)c3c(O)c(O)ccc3oc2c1OC -1.22%, COc1cc(-c2nnc(Cn3cc(C(F)(F)F)ccc3=O)o2)cc(OC)c1OC -9.47%, O=C(CN1CCN(c2ccc(Cl)cc2)CC1)c1ccccc1 1.64%, O=S(=O)(c1ccc(Cl)cc1)c1nc(-c2ccccc2F)oc1NCCN1CCOCC1 -12.7%, NC(=O)c1cc(S(=O)(=O)N2CCCC2)ccc1OCc1ccc(F)cc1 -1.72%, COc1ccc(NC(=O)CCC(=O)N2CCN(S(=O)(=O)c3ccc(C)cc3)CC2)c(OC)c1 -2.45%, CCN1C(=NCCc2cccnc2)N[C@@H](c2ccccc2)C(C(=O)OC)=C1C -0.917%, Cc1ccc(CC2CC(=O)N(c3ccc4c(c3)OCCO4)C2=O)cc1 (configuration not stated) -9.23%, CCOC(=O)N1CCC(NC(=O)C(C)n2c3ccccc3c3cnn(C)c(=O)c32)CC1 (configuration not stated) -6.6%, COc1ccc(OC)c(C(=O)c2ccc(Cl)cc2)c1 6.81%, O=C1CC(Sc2ncn[nH]2)C(=O)N1c1ccccc1 (configuration not stated) 1.52%, CC(=O)c1cccc(-c2ccc(CN3C(CC(C)C)C(=O)N(Cc4cn(CC5CCCCC5)nn4)CCS3(=O)=O)cc2)c1 (configuration not stated) -19.5%, CCOc1ccc(OCC(=O)Nc2c3c(nn2C(C)(C)C)CS(=O)(=O)C3)cc1 -1.81%, CC(C)C(OC(=O)c1cccs1)C(=O)NC1CCCCC1 (configuration not stated) 0.731%, COc1cc(NS(=O)(=O)c2ccc(NC(=O)c3ccc([N+](=O)[O-])cc3)cc2)ncn1 -0.999%, Cc1ccc(S(=O)(=O)NCc2ccc(C(=O)NC3CCC(C)CC3)cc2)cc1 (configuration not stated) 1.88%, CCN(C(=O)COC(=O)c1ccc(COc2ccc3c(C)cc(=O)oc3c2)cc1)C1CCS(=O)(=O)C1 (configuration not stated) 2.03%, CC(=O)Nc1ccc(Nc2c([N+](=O)[O-])cc(S(C)(=O)=O)cc2[N+](=O)[O-])cc1 9.05%, COc1cccc(NC(=O)CN(C)C(=O)Cc2ccc(Cl)cc2Cl)c1 -4.55%, COc1ccc(NC(=O)CN(C)C(=O)c2ccc(NC3CC3)c([N+](=O)[O-])c2)cc1 4.11%, O=C(COCc1cc(-c2ccc3c(c2)OCO3)on1)N1CCN(c2cccc(Cl)c2)CC1 -10.2%, COc1ccc(NC(=O)Cn2nnc(C(=O)NCCc3ccc(OC)c(OC)c3)c2N)cc1 -1.69%
